In the library only some 2.1% were active in any assay of this set; here they are far more common.
ID4 SMM: binders of human ID4 protein; actives 1.2% (n = 31,000); P47928; small molecule microarray, Flag-ID4 binding, fluorescence F/B; AID 624137; calls only; call rule not given here;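 note: a binder raises fluorescence above local background on the spot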
Target sequence (P47928 whole entry, looked up): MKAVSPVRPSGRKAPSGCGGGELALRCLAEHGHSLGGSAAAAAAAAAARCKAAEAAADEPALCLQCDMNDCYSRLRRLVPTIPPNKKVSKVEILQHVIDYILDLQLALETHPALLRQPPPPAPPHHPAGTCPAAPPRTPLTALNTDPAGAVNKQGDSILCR
STK33 kin inh: inhibitors of human STK33 kinase; ADP-Glo luminescence, MBP substrate; inhibition, % at 12.5 µM; actives 0.44% (n = 27,000); Q9BYT3; in the data active = inhibition above about 20%
mut p53 react: restores mutant p53 pathway signaling in SW480 cells. SW480 PUMA-promoter luciferase, p53 mutant reactivation. activation, % at 9.98 µM. actives 1.5% (n = 28,000); in the data active = activation above about 52%
The depositor's hits bear a star; i = inactive; / = no result shown; + = active, no number.

SMILES	ID4 SMM	STK33 kin inh	mut p53 react
CCOC(=O)c1sc2ncn(CC(=O)Nc3ccc(C(C)=O)cc3)c(=O)c2c1C	i	-3	-8
Cc1ccc(OCC(=O)Nc2ccc(C)cc2[N+](=O)[O-])c(C)c1	i	0	89*
Cc1cc(C(=O)SCc2ccccc2)nn1Cc1c(Cl)cccc1Cl	/	2	/
Cc1ccc(NC(=O)COc2ccc(Br)cc2C)c([N+](=O)[O-])c1	i	4	45
C[C@H](CO)N1C[C@H](C)[C@@H](CN(C)Cc2ccccc2)Oc2ccc(NS(C)(=O)=O)cc2C1=O	+	/	-2
Cc1cc(C)c(NC(=O)CSc2nncc3ccccc23)c([N+](=O)[O-])c1	i	-6	-6
COC(=O)c1ccc(NC(=O)CSc2nnc(-c3ccccc3F)n2C)cc1	i	0	-3
O=C(NCc1nc2ccccc2[nH]1)C1=C[C@@H](C2CC2)C[C@@H](OCc2ccc(CO)cc2)O1	i	/	/
O=C(NCCN1CCOCC1)c1ccc(Cl)c(S(=O)(=O)N2CCOCC2)c1	+	-2	-10
CN1N=C(c2coc3ccccc23)CC1(O)C(F)(F)F (stereo not given)	i	/	73*
c1ccc(-c2oc3ncnc(NCCN4CCOCC4)c3c2-c2ccccc2)cc1	i	3	-15
COc1ccc(OCC(=O)Nc2ccc3nn(-c4ccc(Cl)cc4)nc3c2)cc1	i	0	39
Cc1cc(C)nc(SCC(=O)c2c(C)[nH]c3ccccc23)n1	i	2	40
COc1ccc(CN(C)C[C@H]2Oc3ccc(NC(=O)Cc4cn(C)c5ccccc45)cc3CC(=O)N([C@@H](C)CO)C[C@H]2C)cc1	i	/	-7
CC(=O)CCc1ccc(Oc2ccc(C(F)(F)F)cn2)cc1	i	-2	65*
CCc1ccc(OCC(=O)Nc2cccnc2)c(Br)c1	i	-10	96*
Cc1nn2c(-c3cccc(NC(=O)CSc4nc5ccccc5o4)c3)nnc2c2ccccc12	i	4	74*
C[C@@H]1CN([C@@H](C)CO)S(=O)(=O)c2ccc(C3=CCCC3)cc2O[C@@H]1CN(C)C(=O)Nc1ccc2c(c1)OCO2	i	/	/
CCn1c(SCC(=O)Nc2ccc(Cl)c(Cl)c2)nnc1-c1cccnc1	i	-3	17
C[C@@H]1CCCCO[C@@H](CN(C)S(=O)(=O)c2cccs2)[C@@H](C)CN([C@H](C)CO)C(=O)c2cc(NS(C)(=O)=O)ccc2O1	i	-1	6
CNC[C@H]1Oc2ccc(NC(=O)Nc3ccc4c(c3)OCO4)cc2C(=O)N([C@@H](C)CO)C[C@@H]1C	i	5	-4
Cc1ccc2c(CC(=O)NCc3ccco3)coc2c1C	i	-3	-24
COc1ccc2c(=S)c(-c3cc4ccccc4o3)c(C)oc2c1	/	4	/
CC(=O)c1cccc(-n2c(CCC(=O)O)ccc2-c2ccc(C)cc2)c1	+	-6	11
NC(=O)c1c(NC(=O)C2CC(=O)N(c3ccccc3)C2)sc2c1CCCC2 (stereo not given)	+	0	15
SMILES	ID4 SMM	STK33 kin inh	mut p53 react
O=C(CN1C(=O)S/C(=C\C=C\c2ccccc2)C1=O)Nc1cccc(O)c1	i	/	59*
Cc1cc(CNC(=O)Nc2cccc([N+](=O)[O-])c2)nn1C	i	2	-1
COc1ccc([N+](=O)[O-])cc1N(CC(=O)Nc1cccc(C(F)(F)F)c1)S(C)(=O)=O	i	-3	-6
CCc1c(C)sc(NC(=O)c2cc(-c3ccccn3)nc3c(C)cccc23)c1C(=O)N1CCCCC1	i	3	-15
COc1ccc(OCC(=O)Nc2cccc(-c3nnc4c5ccccc5c(C)nn34)c2)cc1	i	7	101*
Cn1c(=O)n(C)c2cc(CNCc3cccnc3)ccc21	i	1	4
CSc1ccccc1NC(=O)CN(c1cccc([N+](=O)[O-])c1)S(C)(=O)=O	i	-2	-10
CCOC(=O)c1cc(NC(=O)CSc2nc3ccccc3s2)ccc1Cl	i	0	-12
O=C(COc1cc(Cl)c(Cl)cc1Cl)Nc1cccnc1	i	-1	117*
COc1ccc(OC)c(NC(=O)C(C)N(c2ccc(C)c(C)c2)S(C)(=O)=O)c1 (stereo not given)	i	1	5
CCOC(=O)c1cnc(S/C=C/C(=O)c2ccc(C)cc2)nc1N	/	2	/
COc1cc(/C=C/c2cc(O)cc(O[C@@H]3O[C@H](CO)[C@@H](O)[C@H](O)[C@H]3O)c2)ccc1O[C@@H]1O[C@H](CO)[C@@H](O)[C@H](O)[C@H]1O	/	10	15
O=S(=O)(N[C@@H]1CCCN(Cc2cccc(OCCO)c2)C1)c1cc(Cl)ccc1Cl	+	1	/
CC1CNCCN1S(=O)(=O)c1cccc2cnccc12 (stereo not given)	i	9	/
